Measured values: PubChem BioAssay (NCATS)
The source made the active and inactive calls. Calls follow the shape of the dose curve; as a rule, active = well fitted activation curve with a large enough effect; inconclusive = small, poorly fitted or top-dose-only effect; inactive = no such curve, though single readings can be large or run the other way.

Each compound was assayed against Cytochrome P450 3A4 (Homo sapiens) (UniProt P08684) (assay: qHTS Assay for Activators of Cytochrome P450 3A4 (AID 885; also: nearly all actives have a fitted effect of over 65% in size)). Conditions: recombinant CYP3A4, Luciferin-PPXE luminescence, 60 min; series mostly up to 57.1 µM.
Sequence of Cytochrome P450 3A4 (Homo sapiens) (P08684 whole entry, looked up): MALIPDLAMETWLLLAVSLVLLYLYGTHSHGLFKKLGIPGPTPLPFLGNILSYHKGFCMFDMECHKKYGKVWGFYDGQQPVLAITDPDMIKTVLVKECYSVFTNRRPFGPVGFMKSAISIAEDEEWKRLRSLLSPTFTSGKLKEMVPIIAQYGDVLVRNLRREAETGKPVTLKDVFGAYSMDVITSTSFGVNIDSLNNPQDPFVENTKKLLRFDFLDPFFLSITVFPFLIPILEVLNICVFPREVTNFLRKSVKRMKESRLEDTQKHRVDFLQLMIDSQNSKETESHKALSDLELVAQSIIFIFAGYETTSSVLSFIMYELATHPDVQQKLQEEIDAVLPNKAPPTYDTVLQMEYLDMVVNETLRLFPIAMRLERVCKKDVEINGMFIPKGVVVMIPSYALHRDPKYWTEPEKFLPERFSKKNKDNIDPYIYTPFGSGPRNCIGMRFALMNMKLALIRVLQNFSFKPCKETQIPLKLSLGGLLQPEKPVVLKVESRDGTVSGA
Method in brief: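 Human CYP3A4 (20 nM) with Luciferin-PPXE at 25 uM (its KM) in 200 mM KPO4; 10 min compound preincubation, then NADPH regeneration and 60 min reaction at RT. Luciferin read by luminescence; normalized to 57 uM ketoconazole full inhibition.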

Activity change, positive = activation, inactive:
CO[C@@H]1COC(=O)C/C=C\[C@@H](C)[C@H](OC)COC(=O)[C@H](COCc2ccccc2)NC(=O)C/C=C\[C@H]1C -41.7% [at 11.4 µM]
CCc1cc2c(nc1CC)CCN(CC/C(C)=N/OC[C@@H](C)[C@H](OCc1ccccc1)C(C)C)C2 -34.8% [at 11.4 µM]
C/C(CCN1CCCc2nc(C)c(C)cc21)=N\OC[C@@H](C)[C@H](OCc1ccccc1)C(C)C -46.3% [at 11.4 µM]
CC(C)=CCC/C(C)=C/CO/N=C1/C[C@@H](O)[C@@H](O)[C@@H]2[C@H]3C(=O)N(c4ccc(F)cc4F)C(=O)[C@@H]3CC[C@@H]12 -30.2% [at 11.4 µM]
CC(C)CO/N=C1/C[C@@H](O)[C@@H](O)[C@@H]2[C@@H]3C(=O)N(Cc4ccc5c(c4)OCO5)C(=O)[C@H]3CC[C@@H]12 -50.2% [at 11.4 µM]
CO[C@H]1COC(=O)[C@H]2CCCN2C(=O)C/C=C\[C@@H](C)[C@H](OC)COC(=O)C/C=C\[C@@H]1C -32.7% [at 11.4 µM]

Potency, inactive:
COC(=O)[C@@H]1C[C@@]2(O)[C@H](O)[C@H](O)[C@H](O)C[C@H]2N1CC(c1ccccc1)c1ccccc1
CCC1=C(OC(=O)N(CC)CC)N2C(=O)OC(=NCCOC)[C@]2(C)[C@H]2C1=CC[C@H]1C(=O)NC(=O)[C@H]12
CCC1=C2CC[C@H]3C(=O)NC(=O)[C@H]3[C@H]2[C@@]2(C)C(=O)N(CC3CC3)C(=O)N2C1=O
COc1ccc(-c2coc3ccc(OC4OC(COC(C)=O)C(OC(C)=O)C(OC(C)=O)C4OC(C)=O)c(OC(C)=O)c3c2=O)cc1 (stereo unspecified)
FC(F)(F)c1ccc(C2[C@H]3CN(Cc4ccc(-c5ccccc5)cc4)[C@H](c4ccccc4)C34CC2(c2cccnc2)C4)cc1 (stereo partly specified)
CC1(C)CC(=O)c2c(oc3cc(O)c(O)cc23)C1
COC(=O)CN=C1OC(=O)N2C(=O)C3=C4C(C[C@H]5C(=O)N(c6ccccc6)C(=O)[C@H]5[C@H]4[C@@]12Cc1ccccc1)[C@H]1C(=O)N(c2ccccc2)C(=O)[C@H]1[C@H]3C (stereo partly specified)
CCC1=C2CC[C@H]3C(=O)N(CC(=O)OC)C(=O)[C@H]3[C@H]2[C@@]2(C)C(=NCC(=O)OC)OC(=O)N2C1=O
CCC1=C2CC[C@H]3C(=O)NC(=O)[C@H]3[C@H]2[C@@]2(C)C(=NCC3CC3)OC(=O)N2C1=O
c1ccc(C2[C@H]3CN(CC4CCCCC4)[C@H](c4ccccc4)C34CC2(c2ccccc2)C4)cc1 (stereo partly specified)
